Tested on: Vero E6 infected with SARS-CoV-2
Assay: inhibition of SARS-CoV-2 cytopathic effect; higher = more antiviral protection, active = above 15
Conditions: 48 h

Measured: inhibition of SARS-CoV-2 cytopathic effect

O=c1sn(-c2cccc3ccccc23)c(=O)n1Cc1ccccc1 [tideglusib]
inactive: 1 nM -1.59% | 8.33 nM -1.6% | 100 nM -1.32% | 833.33 nM 0.87% | 10000 nM -0.03%

NCCc1c[nH]c2ccc(C(N)=O)cc12 [5-carboxamidotryptamine]
inactive: 1 nM 2.2% | 8.33 nM 0.54% | 100 nM 3.52% | 10000 nM 1.89%
active: 833.33 nM 15.1%

Cc1cc(N2CCOCC2)ccc1Nc1nc(NC2CCCCC2)c2nc[nH]c2n1
inactive: 1 nM -1.92% | 8.33 nM 1.08% | 100 nM -7.66% | 833.33 nM 3.17% | 10000 nM 0.7%

O=C(NCC1CCCCN1)c1cc(OCC(F)(F)F)ccc1OCC(F)(F)F (stereo not given) [flecainide]
inactive: 1 nM -1.39% | 8.33 nM 1.45% | 100 nM -0.28% | 833.33 nM 3.98% | 10000 nM -3.89%

COc1ccc2c3c1O[C@H]1C[C@@H](O)C=C[C@@]31CCN(C)C2 [galantamine]
inactive: 1 nM 0.63% | 8.33 nM 3.15% | 100 nM 2.16% | 833.33 nM 2.11% | 10000 nM 0.3%

O=C(NCCCN1CCOCC1)c1ccc(Cl)cc1 [eprobemide]
inactive: 1 nM 0.75% | 8.33 nM 1.72% | 100 nM 4.31% | 833.33 nM -1.08% | 10000 nM 0.69%

O=C(O)CCCO
inactive: 1 nM 1.65% | 8.33 nM 2.68% | 100 nM 2.71% | 833.33 nM 1.83% | 10000 nM 1.79%

CCCC(=O)Nc1cccc(NC(=O)c2ccccc2Br)c1
inactive: 1 nM 1.03% | 8.33 nM 1.45% | 100 nM 0.94% | 833.33 nM -1.59% | 10000 nM -0.66%

CC(C)C[C@@H](N)C(=O)N[C@H]1C(=O)N[C@@H](CC(N)=O)C(=O)N[C@H]2C(=O)N[C@H]3C(=O)N[C@H](C(=O)N[C@H](C(=O)O)c4cc(O)cc(O)c4-c4cc3ccc4O)[C@H](O)c3ccc(c(Cl)c3)Oc3cc2cc(c3O[C@@H]2O[C@H](CO)[C@@H](O)[C@H](O)[C@H]2O[C@H]2C[C@](C)(N)[C@H](O)[C@H](C)O2)Oc2ccc(cc2Cl)[C@H]1O [norvancomycin]
inactive: 1 nM -0.51% | 8.33 nM 2.53% | 100 nM 11.9% | 833.33 nM 1.73% | 10000 nM -2.8%

NC(=O)c1noc([C@H](CCCC2CCCCC2)CC(=O)NO)n1
inactive: 1 nM 1.44% | 8.33 nM -2.89% | 100 nM 0.07% | 833.33 nM -1.38% | 10000 nM -7.78%

CCC1(CC)C(=O)NC(=O)N(C)C1=O [metharbital]
inactive: 1 nM 0.2% | 8.33 nM 2.59% | 100 nM 1.14% | 833.33 nM 0.78% | 10000 nM 2.66%

Cc1cccc(-c2n[nH]cc2-c2ccc3ncccc3n2)n1 [repsox]
inactive: 1 nM -0.69% | 8.33 nM 2.3% | 100 nM -2.26% | 833.33 nM -4.59% | 10000 nM -4.62%

COC(=O)[C@@H]1C[C@H](OC(C)=O)C(=O)[C@H]2[C@@]1(C)CC[C@H]1C(=O)O[C@H](c3ccoc3)C[C@]21C [salvinorin-A]
inactive: 1 nM -2.48% | 8.33 nM -1.89% | 100 nM -1.61% | 833.33 nM -0.35% | 10000 nM 0.69%

O=C1O[C@H]([C@@H](O)CO)C(O)=C1O
inactive: 1 nM -3.29% | 8.33 nM -0.03% | 100 nM -1.22% | 833.33 nM -0.21% | 10000 nM -1.51%

CCN(CC)C(=S)SSC(=S)N(CC)CC [disulfiram]
active: 833.33 nM 26.5%
inactive: 1 nM 1.63% | 8.33 nM 1.79% | 100 nM 1.68% | 10000 nM 13.2%

Cc1onc(-c2ccccc2)c1-c1ccc(S(N)(=O)=O)cc1 [valdecoxib]
inactive: 1 nM 0.48% | 8.33 nM -0.66% | 100 nM -0.48% | 833.33 nM 3.3% | 10000 nM 0.55%

C(#CCN1CCCC1)CN1CCCC1 [tremorine]
inactive: 1 nM 8.56% | 8.33 nM 4.46% | 100 nM -2.04% | 833.33 nM -3.53% | 10000 nM -1.73%

Cc1ccc(-n2sc(=O)n(Cc3ccc(F)cc3)c2=O)cc1
inactive: 1 nM 1.81% | 8.33 nM -0.78% | 100 nM 0.17% | 833.33 nM -0.22% | 10000 nM -3.39%

CO[C@H]1C[C@H](O[C@@H]2/C(C)=C/C[C@@H]3C[C@@H](C[C@]4(CC[C@H](C)[C@@H](C5CCCCC5)O4)O3)OC(=O)[C@@H]3C=C(C)/C(=N/O)[C@H]4OC/C(=C\C=C\[C@@H]2C)[C@]43O)O[C@@H](C)[C@@H]1O [selamectin]
active: 10000 nM 16.1%
inactive: 1 nM -1.61% | 8.33 nM 0.4% | 100 nM -0.73% | 833.33 nM 2.72%

CNC(C)(C)Cc1ccccc1 [mephentermine]
inactive: 1 nM -6.95% | 8.33 nM -4.1% | 100 nM -6.2% | 833.33 nM -3.76% | 10000 nM 2.65%

O=C(NC(=O)c1c(F)cccc1Cl)NC1c2ccccc2-c2ccccc21
inactive: 1 nM -0.23% | 8.33 nM -0.67% | 100 nM 1.6% | 833.33 nM 2.13% | 10000 nM 0.4%

O=C(Nc1ccc(OC(F)(F)F)cc1)c1sccc1NCc1ccnc2ccccc12
inactive: 1 nM -2.32% | 8.33 nM 3.56% | 100 nM 4.81% | 833.33 nM 4.77% | 10000 nM 5.44%

O.O=[Si]=O.O=[Si]=O.O=[Si]=O.O=[Si]=O.[O]=[Mg].[O]=[Mg].[O]=[Mg]
inactive: 1 nM -4.07% | 8.33 nM 0.07% | 100 nM -1.66% | 833.33 nM 5.91% | 10000 nM 8.79%

O=c1c(O[C@@H]2O[C@H](CO)[C@H](O)[C@H](O)[C@H]2O)c(-c2ccc(O)c(O)c2)oc2cc(O)cc(O)c12 [hyperin]
inactive: 1 nM 0.95% | 8.33 nM 2.27% | 100 nM -0.59% | 833.33 nM -1.62% | 10000 nM 0.59%

Cc1ncc(CO)c(/C=N/NC(=O)c2ccncc2)c1O [pyridoxal-isonicotinoyl-hydrazone]
inactive: 1 nM 3.14% | 8.33 nM -0.89% | 100 nM -0.41% | 833.33 nM 0.28% | 10000 nM -0.54%

CNCC(=O)O [sarcosine]
inactive: 1 nM 0.02% | 8.33 nM 0.73% | 100 nM 0.05% | 833.33 nM 2.03% | 10000 nM 0.53%

O=C(Nc1ccccc1)c1cc([N+](=O)[O-])ccc1Cl
inactive: 1 nM 1.34% | 8.33 nM 2.14% | 100 nM 0.85% | 833.33 nM -0.67% | 10000 nM -0.39%

CC(=O)NCC(=O)N[C@H](CCC(=O)O)C(=O)O [N-acetylglycyl-D-glutamic-acid]
inactive: 1 nM 1.3% | 8.33 nM -0.41% | 100 nM -0.4% | 833.33 nM -0.04% | 10000 nM 1.12%

O=S(=O)(c1cccc2cnccc12)N1CCCNCC1 [fasudil]
inactive: 1 nM -2.19% | 8.33 nM -3.05% | 100 nM -2.08% | 833.33 nM -2.42% | 10000 nM -5.91%

CCCC(CCC)C(=O)Nc1ccn([C@@H]2O[C@H](CO)[C@@H](O)C2(F)F)c(=O)n1
inactive: 1 nM -0.06% | 8.33 nM -1.71% | 100 nM -2.25% | 833.33 nM -0.4% | 10000 nM -4.21%

CCC(COC(=O)c1cc(OC)c(OC)c(OC)c1)(c1ccccc1)N(C)C (stereo not given) [trimebutine]
inactive: 1 nM -4.71% | 8.33 nM -2.14% | 100 nM -2.65% | 833.33 nM -0.31% | 10000 nM 2.51%

Fc1ccc(CNc2ncnc3ccc(F)cc23)cc1 [spautin-1]
inactive: 1 nM -1.85% | 8.33 nM -0.71% | 100 nM -0.05% | 833.33 nM -0.85% | 10000 nM -1.95%

CN(C)C(=O)COC(=O)Cc1ccc(OC(=O)c2ccc(NC(=N)N)cc2)cc1 [camostat-mesilate]
inactive: 1 nM 3.69% | 8.33 nM -0.38% | 100 nM 1.74% | 833.33 nM 1.93% | 10000 nM -2.24%

OCc1cc(C(O)CNCCCCCCOCCCCc2ccccc2)ccc1O (stereo not given) [salmeterol]
inactive: 1 nM 0.19% | 8.33 nM 2.26% | 100 nM 10.4% | 833.33 nM 1.95% | 10000 nM -1.77%

C[C@H]1COC2=C1C(=O)C(=O)c1c2ccc2c1CCCC2(C)C [cryptotanshinone]
inactive: 1 nM 1.45% | 8.33 nM 0.55% | 100 nM 2.85% | 833.33 nM -1.89% | 10000 nM -2.92%

CN1CCN(C2CCN(C(=O)Nc3cc(Oc4ccc(NC(=O)C5(C(=O)Nc6ccc(F)cc6)CC5)c(F)c4)ccn3)CC2)CC1 [golvatinib]
active: 10000 nM 40.8%
inactive: 1 nM 0.88% | 8.33 nM 0.74% | 100 nM 2.78% | 833.33 nM 5.87%

CC(C)Nc1nc2cc(Cl)c(Cl)cc2n1[C@H]1O[C@@H](CO)[C@H](O)[C@@H]1O [maribavir]
inactive: 1 nM 2% | 8.33 nM -0.5% | 100 nM 0.22% | 833.33 nM -0.76% | 10000 nM -2.15%

Nc1cc(F)ccc1NC(=O)/C=C/c1cnn(C/C=C/c2ccccc2)c1
inactive: 1 nM -1.39% | 8.33 nM 1.78% | 100 nM 0.89% | 833.33 nM -2.26% | 10000 nM -1.9%

CCCCCCCCCCC[C@@H](C[C@@H]1OC(=O)[C@H]1CCCCCC)OC(=O)[C@H](CC(C)C)NC=O [orlistat]
inactive: 1 nM 1.59% | 8.33 nM 3.04% | 100 nM 0.9% | 833.33 nM 2.31% | 10000 nM 1.43%

Source: the supplement of paper PMC13380429
